MEKK3 PB1 HTS = modulators (inhibitors or enhancers) of MEK5 binding to human MEKK3 PB1 domain; Q99759; bead-based flow cytometry, Alexa488-MEK5 binding to MEKK3; actives lie on both sides; 0 = blocked by unlabeled MEK5, 100 = vehicle; binding response (% of control), % at 10 µM; 290,000 compounds, 1.4% hits; AID 1529;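 active = binding response more than 3 SD above or below the average of its plate-row segment, actives on both sides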;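 also: Alexa488 bead fluorescence after subtracting the streptavidin-only scavenger bead signal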
GRK2 inh = inhibitors of human GRK2 displacing RNA aptamer | inhibition of aptamer binding, % at 10 µM | 330,000 compounds, 0.59% hits | bead flow cytometry, FAM-aptamer displacement from GRK2 | P25098;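 active = inhibition of aptamer binding above 40%, roughly 3 SD of noise, on plates passing a quality check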;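 also: median bead fluorescence of bound FAM aptamer so fluorescent compounds give negative values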
Target sequence (P25098 whole entry, looked up): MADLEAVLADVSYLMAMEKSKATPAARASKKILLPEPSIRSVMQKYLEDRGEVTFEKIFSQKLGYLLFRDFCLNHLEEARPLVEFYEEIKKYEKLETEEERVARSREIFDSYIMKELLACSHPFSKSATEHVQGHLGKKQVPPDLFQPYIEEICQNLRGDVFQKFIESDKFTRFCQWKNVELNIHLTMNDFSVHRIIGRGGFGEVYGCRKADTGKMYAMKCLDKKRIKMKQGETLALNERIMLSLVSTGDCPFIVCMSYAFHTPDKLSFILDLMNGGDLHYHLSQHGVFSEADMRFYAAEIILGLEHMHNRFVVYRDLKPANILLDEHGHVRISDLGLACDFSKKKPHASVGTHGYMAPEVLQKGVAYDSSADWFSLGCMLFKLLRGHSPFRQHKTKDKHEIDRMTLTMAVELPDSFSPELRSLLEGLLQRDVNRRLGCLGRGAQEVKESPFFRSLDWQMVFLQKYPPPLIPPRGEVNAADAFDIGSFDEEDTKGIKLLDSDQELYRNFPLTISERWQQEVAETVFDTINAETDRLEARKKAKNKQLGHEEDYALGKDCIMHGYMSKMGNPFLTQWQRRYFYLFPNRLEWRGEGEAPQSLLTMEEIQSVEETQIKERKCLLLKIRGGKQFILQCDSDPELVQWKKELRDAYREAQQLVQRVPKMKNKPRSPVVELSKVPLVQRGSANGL
B2AR ag = human beta-2 adrenergic receptor agonism by FAP. Am2.2-beta2AR cells, FAP receptor internalization, flow cytometry. AID 504454. 340,000 compounds, 0.43% hits. response, % (no concentration beside the values);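 active = response above a set limit, near 3 SD of response in nonfluorescent compounds, cut at about 42% in these data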
MEKK2 WT-MEK5 = raises or lowers MEK5 binding to wildtype human MEKK2 PB1 domain | 290,000 compounds, 1.1% hits | Q9Y2U5 | bead flow cytometry, Alexa488-MEK5 binding to MEKK2 WT; actives lie on both sides | binding response (% of control), % at 10 µM; in the data active = binding response below about 67% or above about 130%
MEKK2 mut-MEK5 = signal of MEK5 binding to mutant human MEKK2 PB1 domain. bead flow cytometry, Alexa488-MEK5 binding to MEKK2 mutant. percent response, % at 10 µM. 290,000 compounds, 0.35% hits. AID 1530; in the data active = percent response above about 24%, passing the limit was not always enough
MEKK2wt confirm = raises or lowers MEK5 binding to wildtype human MEKK2, retest; shares compounds with MEKK3 PB1 HTS; bead flow cytometry, Alexa488-MEK5 binding to MEKK2 WT; actives lie on both sides; binding response (% of control), % at 10 µM; 5,900 compounds, 2.4% hits; in the data active = binding response below about 16% or above about 210%; inactive = in between
MEKK2mut-MEK5 = signal of MEK5 binding to mutant human MEKK2, retest; 5,900 compounds, 2% hits; shares compounds with MEKK3 PB1 HTS; percent response, % at 10 µM; bead flow cytometry, Alexa488-MEK5 binding to MEKK2 mutant; in the data active = percent response mostly above about 71%, no sharp cut-off; inactive = mostly below about 38%;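 also: higher means compound restores mutant binding toward wildtype level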
MEKK3-MEK5 inh = MEKK3-MEK5 PB1 inhibition, single concentration confirmation; shares compounds with MEKK3 PB1 HTS; bead flow cytometry, Alexa488-MEK5 binding to MEKK3; active compounds read low; binding response (% of control), % at 10 µM; 5,900 compounds, 1.8% hits;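 active = binding response below 72% of control, or above a set upper limit, though filed actives all read lower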;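 also: 100% = DMSO only wells and 0% = binding blocked by excess unlabeled MEK5; lower values mean stronger disruption of MEK5 binding to MEKK3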
The depositor's hits bear a star; . = no result shown; [ ] = dose if it differs, or a comment. In the library only some 2.9% were active in any assay of this set; here they are far more common.

SMILES	MEKK3 PB1 HTS	GRK2 inh	B2AR ag	MEKK2 WT-MEK5	MEKK2 mut-MEK5	MEKK2wt confirm	MEKK2mut-MEK5	MEKK3-MEK5 inh
COc1cc(N)c(Cl)cc1C(=O)OCC(=O)NCC1CCCCC1	.	0.0	-8.0	.	.	.	.	.
COc1ccc(CCCC(=O)Nc2cc(C)ccc2OC)cc1	105.0	1.0	0.9	107.0	7.0	.	.	.
Nc1nc(-c2ccccc2)c(CCCNc2ccccc2)c(=O)[nH]1	.	.	-16.8	.	.	.	.	.
O=C(Nc1ccc(CN2CCCCC2)cc1)Nc1ccc(Br)cc1Cl	113.0	0.0	20.0	165.0*	11.0	144.0	20.0	104.0
CN(c1c[nH]c(=O)[nH]c1=O)C1CCCCC1	69.0*[inhibitor]	1.0	8.1	72.0	-13.0	102.0	0.0	99.0
Cc1ccc(S(=O)(=O)N(C)CCCC(=O)n2nc(C)cc2C)cc1	0.0*[inhibitor]	21.0	5.2	0.0*[inhibitor]	-39.0	103.0	-2.0	103.0
CCOC(=O)c1cccc(C2=CC(=O)C[C@H](c3ccc(OC)c(OC)c3)C2)c1	.	0.0	-5.6	.	.	.	.	.
O=C(O)c1cc([N+](=O)[O-])ccc1N1CCCCC1	106.0	0.0	2.7	104.0	-2.0	.	.	.
O=C(NCCCN1CCC(Cc2ccccc2)CC1)c1ccc2nc(N3CCOCC3)sc2c1	104.0	0.0	-13.5	144.0*	9.0	147.0	17.0	101.0
COc1ccccc1NC(=O)c1ccc(NC(=O)COC(=O)CC(NC(=O)c2ccccc2Cl)c2ccccc2)cc1 (configuration not stated)	130.0*	3.0	-28.3	103.0	0.0	93.0	-8.0	108.0
CN1CCN(Cn2cc(/C=C/C(=O)c3ccccc3)c3ccccc32)CC1	104.0	0.0	-29.1	142.0*	18.0	111.0	1.0	101.0
Cc1cccc(OCCSc2cc(C)nc(N)n2)c1	102.0	0.0	-10.5	105.0	6.0	.	.	.
Cc1ccccc1CSCC(=O)c1c(N)n(CC(C)C)c(=O)n(C)c1=O	101.0	1.0	5.3	100.0	-2.0	.	.	.
O=c1c(/C=C(\O)c2ccccc2)nc2ccccc2n1-c1ccccc1	81.0*[inhibitor]	1.0	.	58.0*[inhibitor]	-19.0	66.0	-18.0	85.0
CC(=O)Nc1ccc(C=NNc2ccc([N+](=O)[O-])cc2S(=O)(=O)Nc2ccccc2C(=O)O)cc1	.	0.0	1.1	.	.	.	.	.
Cc1cn2c(N)c(C=C3C=C(Cl)C(=O)C(Cl)=C3)c(=O)nc2s1	94.0	.	-37.2	50.0*[inhibitor]	-76.0	99.0	-14.0	103.0
Cc1ccccc1OCCNc1cc(N2CC(C)NC(C)C2)ccc1[N+](=O)[O-] (configuration not stated)	120.0	0.0	21.1	198.0*	47.0	137.0	31.0	100.0
CC1C(C)C(O)(c2ccccc2)CCN1C (configuration not stated)	130.0*	0.0	7.8	100.0	9.0	117.0	14.0	97.0
C=CCC(NCc1ccco1)c1ccc(OC)c(OC)c1 (configuration not stated)	0.0*[inhibitor]	0.0	3.6	-1.0*[inhibitor]	-16.0	93.0	-5.0	98.0
COc1cc(C)ccc1OCCOCCOc1cc(C)c(C)cc1Br	134.0*	0.0	-3.9	106.0	0.0	104.0	10.0	103.0
COc1ccc(S(=O)(=O)NC(C)C)cc1C(=O)N1CCOCC1	92.0	3.0	-4.5	-2.0*[inhibitor]	-9.0	99.0	1.0	102.0
CC(OC(=O)CC1Sc2ccccc2NC1=O)C(=O)N(C)Cc1ccccc1 (configuration not stated)	.	.	3.4	.	.	.	.	.
O=C1C=CC(=O)N1c1ccc2c(c1)Cc1cc(F)ccc1-2	.	.	4.3	.	.	.	.	.
Cc1c(CN(C)C)c2c(n1Cc1ccccc1)C(=O)c1ccc(Br)cc1-2	89.0	0.0	25.9	139.0*	17.0	133.0	21.0	108.0
COc1ccc(N2C(=O)C3ON(C4SC(=S)N(C)C4(C)C)C(c4ccc(Cl)cc4)C3C2=O)cc1 (configuration not stated)	151.0*	0.0	4.8	108.0	0.0	99.0	-2.0	98.0
SMILES	MEKK3 PB1 HTS	GRK2 inh	B2AR ag	MEKK2 WT-MEK5	MEKK2 mut-MEK5	MEKK2wt confirm	MEKK2mut-MEK5	MEKK3-MEK5 inh
COc1cc(O)c(C(CC(=O)N2CCN(c3ccccc3)CC2)c2ccc(N(C)C)cc2)c(OC)c1 (configuration not stated)	85.0	6.0	2.1	134.0	4.0	.	.	.
c1ccc(N2CC3COc4ccccc4C3=N2)cc1 (configuration not stated)	.	.	1.3	.	.	.	.	.
COc1cc(O)c(C(CC(=O)N2CCCCC2)c2ccc3c(c2)OCO3)c(OC)c1 (configuration not stated)	122.0	0.0	-8.2	140.0*	4.0	102.0	-1.0	103.0
Cc1nn(C(C)C(=O)NCCCN2CCCC2)c(=O)c2nn(-c3ccccc3)c(C)c12 (configuration not stated)	105.0	0.0	-11.9	112.0	5.0	.	.	.
COc1ccc(S(=O)(=O)N(C)CC(=O)Nc2ccccc2SC)cc1Cl	82.0*[inhibitor]	1.0	18.6	89.0	-8.0	102.0	3.0	107.0
N#CC1=C(N)OC(c2ccccc2)=C(C#N)C1c1ccc2c(c1)OCO2 (configuration not stated)	133.0*	3.0	-19.6	122.0	6.0	103.0	4.0	92.0
Cc1nn(Cc2cccc(C(=O)O)c2)c(C)c1[N+](=O)[O-]	106.0	2.0	-0.4	102.0	9.0	.	.	.
Cc1ccc(O)c(N=Nc2ccc(S(=O)(=O)N3CCCC3)cc2)c1	132.0*	1.0	0.2	120.0	27.0	102.0	1.0	101.0
Fc1ccc(NC(=S)Nc2ccc(Cl)cc2)cc1	141.0*	0.0	-0.9	129.0	5.0	99.0	-5.0	97.0
CCc1cc2ccc(OC)cc2nc1SCC(=O)NNC(C)=O	135.0*	0.0	-8.3	124.0	6.0	99.0	-1.0	103.0
O=C(NC(NC1CCS(=O)(=O)C1)C(Cl)(Cl)Cl)c1ccc(Br)cc1 (configuration not stated)	102.0	0.0	4.0	102.0	2.0	.	.	.
CCN(CC)CCOC(=O)c1ccc(N/C=C(/C#N)c2nc(-c3ccc(OC)cc3)cs2)cc1	22.0*[inhibitor]	0.0	30.5	72.0	19.0	212.0*	31.0	84.0
COc1ccc(C(=O)C(c2ccccc2)N2CCOCC2)cc1 (configuration not stated)	98.0	1.0	-0.9	104.0	5.0	.	.	.
COc1ccccc1CNC(=O)CCC(=O)N1Cc2cccc(OC)c2Oc2ncccc21	97.0	1.0	5.3	95.0	0.0	.	.	.
O=c1c([N+](=O)[O-])c(N2CCCCCC2)c2ccccc2n1-c1ccccc1	49.0*[inhibitor]	0.0	-1.6	.	.	101.0	1.0	105.0
